The values that follow come from article PMC11006913.

Substitutions are numbered along the chain they refer to.

Common to all, as to test: PBM; 200 nM protein, PBS
Holding throughout (conditions): dsDNA, one strand shown

Test [1] has as its target NKX2-5 (Homo sapiens, UniProt P52952 125-210, R139K).
Test [2] has as its target T1, SIX6 (Homo sapiens, UniProt O95475 114-200, L167I).
T1 sequence: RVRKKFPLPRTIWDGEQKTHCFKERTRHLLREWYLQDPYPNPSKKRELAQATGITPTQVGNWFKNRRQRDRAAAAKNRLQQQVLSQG

For test [3], the target named is T2, SIX6 (Homo sapiens, UniProt O95475 114-200, L143V).
T2 sequence: T1 sequence with L30V, I54L

For test [4], the target named is T3, SIX6 (Homo sapiens, UniProt O95475 114-200, H141N).
T3 sequence: T1 sequence with H28N, I54L

Test [5] concerns the target T4, SIX6 (Homo sapiens, UniProt O95475 114-200, T165P).
T4 sequence: T1 sequence with T52P, I54L

Test [6] deals with T5, SIX6 (Homo sapiens, UniProt O95475 114-200, L167M).
T5 sequence: T1 sequence with I54M

For test [7], the target named is T6, SIX6 (Homo sapiens, UniProt O95475 114-200, L143M).
T6 sequence: T1 sequence with L30M, I54L

Test [8] addresses T7, SIX6 (Homo sapiens, UniProt O95475 114-200, L143I).
T7 sequence: T1 sequence with L30I, I54L

Test [9] concerns the target T8, SIX6 (Homo sapiens, UniProt O95475 114-200, T165G).
T8 sequence: T1 sequence with T52G, I54L

Test [10] has as its target T9, SIX6 (Homo sapiens, UniProt O95475 114-200, T139Q).
T9 sequence: T1 sequence with T26Q, I54L

The target in test [11] is ALX3 (Homo sapiens, UniProt O95076 139-225, N203Q).
Chain of ALX3 (Homo sapiens, UniProt O95076 139-225, N203Q) (O95076 139-225 N203Q): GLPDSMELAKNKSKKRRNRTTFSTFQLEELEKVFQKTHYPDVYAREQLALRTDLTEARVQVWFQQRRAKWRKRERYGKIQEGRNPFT
In test [12] the target is T10, SIX6 (Homo sapiens, UniProt O95475 114-200, T165A).
T10 sequence: T1 sequence with T52A, I54L

Test [13] deals with T11, SIX6 (Homo sapiens, UniProt O95475 114-200, L167V).
T11 sequence: T1 sequence with I54V

The target of test [14] is ALX3 (Homo sapiens, UniProt O95076 139-225).
Chain of ALX3 (Homo sapiens, UniProt O95076 139-225) (O95076 139-225): as the sequence (O95076 139-225 N203Q) above, with Q65N counted along it
For test [15], the target named is T12, SIX6 (Homo sapiens, UniProt O95475 114-200).
T12 sequence: T1 sequence with I54L

Test [16] concerns the target ALX3 (Homo sapiens, UniProt O95076 139-225, L168Q).
The target in test [17] is T13, SIX6 (Homo sapiens, UniProt O95475 114-200, T165I).
T13 sequence: T1 sequence with T52I, I54L

Test [18] concerns the target ALX3 (Homo sapiens, UniProt O95076 139-225, L168V).
Test [19] concerns the target ALX3 (Homo sapiens, UniProt O95076 139-225, N203S).
Test [20] addresses NKX2-5 (Homo sapiens, UniProt P52952 125-210).
The target in test [21] is HOXA4 (Homo sapiens, UniProt Q00056 201-287, W262R).
Chain of HOXA4 (Homo sapiens, UniProt Q00056 201-287, W262R) (Q00056 201-287 W262R): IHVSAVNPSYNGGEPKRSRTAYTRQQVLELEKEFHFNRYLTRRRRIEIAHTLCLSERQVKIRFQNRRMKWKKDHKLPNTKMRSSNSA
Test [22] concerns the target HOXA4 (Homo sapiens, UniProt Q00056 201-287, R217L).
For test [23], the target named is HOXA4 (Homo sapiens, UniProt Q00056 201-287).
Chain of HOXA4 (Homo sapiens, UniProt Q00056 201-287) (Q00056 201-287): as the sequence (Q00056 201-287 W262R) above, with R62W counted along it
Test [24] deals with HOXA4 (Homo sapiens, UniProt Q00056 201-287, W262F).
Chain of HOXA4 (Homo sapiens, UniProt Q00056 201-287, W262F) (Q00056 201-287 W262F): as the sequence (Q00056 201-287 W262R) above, with R62F counted along it
Test [25] deals with HOXC10 (Homo sapiens, UniProt Q9NYD6 254-340).
Chain of HOXC10 (Homo sapiens, UniProt Q9NYD6 254-340) (Q9NYD6 254-340): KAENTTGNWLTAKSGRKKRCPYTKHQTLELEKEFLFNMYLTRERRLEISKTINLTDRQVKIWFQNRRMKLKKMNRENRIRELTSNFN
The next test has as its target T14, NKX2-6 (Homo sapiens, UniProt A6NCS4 118-204, R150C).
T14 sequence: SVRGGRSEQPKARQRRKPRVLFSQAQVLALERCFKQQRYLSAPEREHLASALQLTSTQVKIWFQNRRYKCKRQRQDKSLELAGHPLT

Test [26] concerns the target HOXD13 (Homo sapiens, UniProt P35453 263-343, T313R).
The target of test [27] is HOXD13 (Homo sapiens, UniProt P35453 263-343).
Chain of HOXD13 (Homo sapiens, UniProt P35453 263-343) (P35453 263-343): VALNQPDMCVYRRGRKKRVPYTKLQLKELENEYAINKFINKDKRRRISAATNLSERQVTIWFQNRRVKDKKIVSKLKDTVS
Test [28] has as its target HOXC10 (Homo sapiens, UniProt Q9NYD6 254-340, K271E).
For test [29], the target named is HOXD13 (Homo sapiens, UniProt P35453 263-343, T313A).
Chain of HOXD13 (Homo sapiens, UniProt P35453 263-343, T313A) (P35453 263-343 T313A): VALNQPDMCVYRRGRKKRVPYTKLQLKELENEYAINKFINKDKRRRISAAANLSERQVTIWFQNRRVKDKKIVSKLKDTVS
For test [30], the target named is T15, PAX4 (Homo sapiens, UniProt O43316 9-242, R200K).
T15 sequence: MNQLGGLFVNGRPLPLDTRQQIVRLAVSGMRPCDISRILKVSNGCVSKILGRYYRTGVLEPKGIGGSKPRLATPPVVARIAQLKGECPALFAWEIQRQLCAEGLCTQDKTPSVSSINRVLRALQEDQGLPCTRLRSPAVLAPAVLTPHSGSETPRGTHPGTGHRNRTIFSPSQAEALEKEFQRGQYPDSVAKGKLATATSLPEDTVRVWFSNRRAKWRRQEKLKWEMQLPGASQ

The target of test [31] is T16, PAX4 (Homo sapiens, UniProt O43316 9-242).
T16 sequence: T15 sequence with K192R

For test [32], the target named is T17, PAX4 (Homo sapiens, UniProt O43316 9-242, R200Q).
T17 sequence: T15 sequence with K192Q

Test [33] concerns the target T18, PAX4 (Homo sapiens, UniProt O43316 9-242, F177V).
T18 sequence: T15 sequence with F169V, K192R

For test [34], the target named is T19, PAX4 (Homo sapiens, UniProt O43316 9-242, F177Y).
T19 sequence: T15 sequence with F169Y, K192R

The target of test [35] is T20, PAX4 (Homo sapiens, UniProt O43316 9-242, R227W).
T20 sequence: T15 sequence with K192R, R219W

Chain of NKX2-5 (Homo sapiens, UniProt P52952 125-210, R139K) (P52952 125-210 R139K): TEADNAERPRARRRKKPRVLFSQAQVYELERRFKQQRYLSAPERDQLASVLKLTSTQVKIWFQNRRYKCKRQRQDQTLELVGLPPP
Chain of NKX2-5 (Homo sapiens, UniProt P52952 125-210) (P52952 125-210): as the sequence (P52952 125-210 R139K) above, with K15R counted along it
Chain of HOXD13 (Homo sapiens, UniProt P35453 263-343, T313R) (P35453 263-343 T313R): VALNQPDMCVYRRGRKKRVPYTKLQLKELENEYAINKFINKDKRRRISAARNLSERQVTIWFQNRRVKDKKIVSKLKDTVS
Chain of HOXA4 (Homo sapiens, UniProt Q00056 201-287, R217L) (Q00056 201-287 R217L): as the sequence (Q00056 201-287 W262R) above, with R17L, R62W counted along it
Chain of ALX3 (Homo sapiens, UniProt O95076 139-225, L168Q) (O95076 139-225 L168Q): as the sequence (O95076 139-225 N203Q) above, with L30Q, Q65N counted along it
Chain of ALX3 (Homo sapiens, UniProt O95076 139-225, N203S) (O95076 139-225 N203S): as the sequence (O95076 139-225 N203Q) above, with Q65S counted along it
Chain of HOXC10 (Homo sapiens, UniProt Q9NYD6 254-340, K271E) (Q9NYD6 254-340 K271E): as the sequence (Q9NYD6 254-340) above, with K18E counted along it
Chain of ALX3 (Homo sapiens, UniProt O95076 139-225, L168V) (O95076 139-225 L168V): as the sequence (O95076 139-225 N203Q) above, with L30V, Q65N counted along it

For CCCCTGCG, the binding signal in the test with NKX2-5 [1] is 8.68 upbm affinity estimate (log intensity, higher = more binding, comparable within an allelic series); with SIX6 [2], 8.92 upbm affinity estimate (log intensity, higher = more binding, comparable within an allelic series); with SIX6 [3], 8.67 upbm affinity estimate (log intensity, higher = more binding, comparable within an allelic series); with SIX6 [4], 8.89 upbm affinity estimate (log intensity, higher = more binding, comparable within an allelic series); with SIX6 [5], 8.67 upbm affinity estimate (log intensity, higher = more binding, comparable within an allelic series); with SIX6 [6], 8.87 upbm affinity estimate (log intensity, higher = more binding, comparable within an allelic series). The binding signal in the test with SIX6 [7] was 8.77 upbm affinity estimate (log intensity, higher = more binding, comparable within an allelic series); in the test with SIX6 [8], 8.85 upbm affinity estimate (log intensity, higher = more binding, comparable within an allelic series); in the test with SIX6 [9], 8.87 upbm affinity estimate (log intensity, higher = more binding, comparable within an allelic series); with SIX6 [10], 8.92 upbm affinity estimate (log intensity, higher = more binding, comparable within an allelic series); in the test with ALX3 [11] it was 7.65 upbm affinity estimate (log intensity, higher = more binding, comparable within an allelic series); with SIX6 [12], 8.91 upbm affinity estimate (log intensity, higher = more binding, comparable within an allelic series). In addition, the binding signal is 8.9 upbm affinity estimate (log intensity, higher = more binding, comparable within an allelic series) in the test with SIX6 [13]; 7.85 upbm affinity estimate (log intensity, higher = more binding, comparable within an allelic series) in the test with ALX3 [14]; 8.87 upbm affinity estimate (log intensity, higher = more binding, comparable within an allelic series) with SIX6 [15]; 7.61 upbm affinity estimate (log intensity, higher = more binding, comparable within an allelic series) with ALX3 [16]; 8.84 upbm affinity estimate (log intensity, higher = more binding, comparable within an allelic series) with SIX6 [17]; 7.71 upbm affinity estimate (log intensity, higher = more binding, comparable within an allelic series) with ALX3 [18]. In addition, the binding signal was 7.66 upbm affinity estimate (log intensity, higher = more binding, comparable within an allelic series) in the test with ALX3 [19] and 8.4 upbm affinity estimate (log intensity, higher = more binding, comparable within an allelic series) in the test with NKX2-5 [20].

On to CACCCCCG, for which the binding signal with NKX2-5 [1] was 8.95 upbm affinity estimate (log intensity, higher = more binding, comparable within an allelic series); with HOXA4 [21], 9.9 upbm affinity estimate (log intensity, higher = more binding, comparable within an allelic series); with HOXA4 [22], 9.84 upbm affinity estimate (log intensity, higher = more binding, comparable within an allelic series); in the test with HOXA4 [23] it was 9.95 upbm affinity estimate (log intensity, higher = more binding, comparable within an allelic series); with HOXA4 [24] it was 9.77 upbm affinity estimate (log intensity, higher = more binding, comparable within an allelic series); with NKX2-5 [20], 9 upbm affinity estimate (log intensity, higher = more binding, comparable within an allelic series).

For CCCCCCGG, the binding signal with NKX2-5 [1] is 8.2 upbm affinity estimate (log intensity, higher = more binding, comparable within an allelic series); with HOXC10 [25], 9.81 upbm affinity estimate (log intensity, higher = more binding, comparable within an allelic series); with NKX2-6, 8.56 upbm affinity estimate (log intensity, higher = more binding, comparable within an allelic series); with HOXD13 [26], 8.85 upbm affinity estimate (log intensity, higher = more binding, comparable within an allelic series); with HOXD13 [27] it was 8.78 upbm affinity estimate (log intensity, higher = more binding, comparable within an allelic series); in the test with HOXC10 [28] it was 9.82 upbm affinity estimate (log intensity, higher = more binding, comparable within an allelic series). In addition, the binding signal with HOXD13 [29] is 8.98 upbm affinity estimate (log intensity, higher = more binding, comparable within an allelic series); in the test with NKX2-5 [20] it was 8.1 upbm affinity estimate (log intensity, higher = more binding, comparable within an allelic series).

As for CGGTGGGC, the binding signal with NKX2-5 [1] was 9.02 upbm affinity estimate (log intensity, higher = more binding, comparable within an allelic series); with PAX4 [30] it was 9.41 upbm affinity estimate (log intensity, higher = more binding, comparable within an allelic series); in the test with PAX4 [31] it was 9.5 upbm affinity estimate (log intensity, higher = more binding, comparable within an allelic series); with NKX2-6 it was 9.22 upbm affinity estimate (log intensity, higher = more binding, comparable within an allelic series); in the test with HOXD13 [26], 9.46 upbm affinity estimate (log intensity, higher = more binding, comparable within an allelic series); with PAX4 [32], 9.39 upbm affinity estimate (log intensity, higher = more binding, comparable within an allelic series). Further, the binding signal is 9.53 upbm affinity estimate (log intensity, higher = more binding, comparable within an allelic series) with HOXD13 [27]; 9.14 upbm affinity estimate (log intensity, higher = more binding, comparable within an allelic series) with PAX4 [33]; 9.14 upbm affinity estimate (log intensity, higher = more binding, comparable within an allelic series) with PAX4 [34]; 9.44 upbm affinity estimate (log intensity, higher = more binding, comparable within an allelic series) with HOXD13 [29]; 9.26 upbm affinity estimate (log intensity, higher = more binding, comparable within an allelic series) in the test with PAX4 [35]; 9.07 upbm affinity estimate (log intensity, higher = more binding, comparable within an allelic series) in the test with NKX2-5 [20].
